Measurements from PubChem BioAssay.
The source made the active and inactive calls.

Legend:
[1] = binders of probe aFSTL3 on microarray, primary screen, stem cell growth factor project, biochemical, small-molecule microarray, fluorescence 635/667 (AID 1064); settings: higher = more signal;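 also: measures binding of the biotinylated anti-FSTL3 antibody to printed compounds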
[2] = binders from COS7 lysate, DM2A8 probe, primary screen, torsin A project, cell lysate, small-molecule microarray, fluorescence 635/667 (AID 1065); settings: higher = more signal, COS7 lysate expressing mutant human TOR1A
[3] = binders of probe aFGF2 on microarray, primary screen, stem cell growth factor project, biochemical, small-molecule microarray, fluorescence 635/667 (AID 1067); settings: higher = more signal;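 also: measures binding of biotinylated aFGF2 protein to printed compounds on slides; z-score merges feature fluorescence and signal-to-noise across triplicate slides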
[4] = binders of probe aFGF10 on microarray, primary screen, stem cell growth factor project, biochemical, small-molecule microarray, fluorescence 635/667 (AID 1071); settings: higher = more signal;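 also: score merges 667 nm spot intensity and signal to noise from triplicate slides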
[5] = molecular target: Neurogenic locus notch homolog protein 2 (Homo sapiens) (UniProt Q04721); assay: Notch2 binders on small-molecule microarrays, primary screen, biochemical, small-molecule microarray, 635 nm fluorescence, stem cell growth factors (AID 1073); settings: Notch2 binding, higher = more signal
[6] = molecular target: Pro-neuregulin-1, membrane-bound isoform (Homo sapiens) (UniProt Q02297); assay: NRG1 binders on small-molecule microarrays, primary screen, psychiatric disease protein project, biochemical, small-molecule microarray, fluorescence 635/667 (AID 1075); settings: NRG1 binding, 635 nm fluorescence, higher = more signal;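 also: score combines 667 nm spot fluorescence with signal to noise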
[7] = tested on: Neuregulin-1 EGF-like domain; assay: binders of neuregulin-1 EGF-like domain, primary screen, biochemical, small-molecule microarray, 635 nm fluorescence (AID 1081); settings: small-molecule microarray binding, higher = more signal;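 also: binding of the protein to compounds printed on small-molecule microarray slides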
[8] = FRG1 promoter luciferase signal modulators, primary screen, FRG1 inhibition for FSHD, cell-based, C2C12 myotubes, firefly/Renilla luciferase, luminescence (AID 1084); settings: higher = more signal, called active from +8 up or from −8 down
[9] = binders of probe aFST on microarray, primary screen, stem cell growth factor project, biochemical, small-molecule microarray, fluorescence 635/667 (AID 1086); settings: higher = more signal;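 also: score merges 667 nm fluorescence with signal-to-noise of each printed compound spot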
[10] = binders of probe aHhip on microarray, primary screen, stem cell growth factor project, biochemical, small-molecule microarray, fluorescence 635/667 (AID 1087); settings: higher = more signal;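 also: score merges spot fluorescence at 667nm with spot signal to noise ratio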
[11] = tested on: PRMT1 (protein arginine N-methyltransferase 1); assay: PRMT1 binders on small-molecule microarrays, primary screen, biochemical, small-molecule microarray, 635 nm fluorescence (AID 1088); settings: small-molecule microarray binding, higher = more signal;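 also: binding of Prmt1 protein to compounds spotted on small-molecule microarray slides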
[12] = yeast growth modulation, basal conditions, primary screen, YJM789 clinical isolate, OD600, 24 h (AID 1089);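 also: growth of clinical yeast isolate S. cerevisiae YJM 789 seeded 1000 cells per well; test concentration not given here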; settings: S. cerevisiae YJM789 growth, higher = more signal, called active from +8 up or from −8 down
[13] = fission yeast growth modulation, primary screen, strain 972, OD600, 24 h, no modulator (AID 1090);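 also: basal condition with compound alone and no growth modifier present; test concentration not given here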; settings: S. pombe 972 growth, higher = more signal, called active from +8 up or from −8 down
[14] = S. cerevisiae growth modulation with rapamycin, primary screen, strain BY4716, OD600, 96 h (AID 1091); settings: higher = more signal, called active from +8 up or from −8 down; also: test concentration not given here
[15] = molecular target: Torsin-1A-interacting protein 2 (Homo sapiens) (UniProt Q8NFQ8); assay: LULL1 binders on small-molecule microarray, primary screen, cell lysate, human LULL1 lysate, 635/667 nm fluorescence (AID 1092); settings: hLULL1 lysate binding, 635 nm fluorescence, higher = more signal;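 also: probe is lysate of COS7 cells overexpressing human LULL1; score merges per-feature 667 nm fluorescence with signal-to-noise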
[16] = E. coli growth modulation, two-sided OD650, primary screen, E. coli filamentation project, strain DRC41, 24 h (AID 1093); settings: OD650, 24 h, higher = more signal, called active from +8 up or from −8 down;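 also: MC1000 strain lacking acrAB efflux and sulA so SOS filamentation is blocked; test concentration not given here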
[17] = small-molecule microarray binders of probe aLefty2, primary screen, biochemical, biotinylated probe, 635/667 nm fluorescence (AID 1094); settings: higher = more signal;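 also: score merges spot fluorescence near 667 nm with spot signal-to-noise ratio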
[18] = tested on: Noggin (protein binding on small-molecule microarray); assay: Noggin binders on small-molecule microarray, primary screen, biochemical, 635/667 nm fluorescence (AID 1095); settings: 635 nm fluorescence, higher = more signal;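 also: score merges 667 nm feature fluorescence with signal to noise over triplicate slides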
[19] = molecular target: Neurogenic locus notch homolog protein 3 (Homo sapiens) (UniProt Q9UM47); assay: NOTCH3 binders on small-molecule microarray, primary screen, biochemical, 635/667 nm fluorescence (AID 1096); settings: NOTCH3 binding, 635 nm fluorescence, higher = more signal
[20] = small-molecule microarray binders of probe aEGFR, primary screen, biochemical, biotinylated probe, 635/667 nm fluorescence (AID 1097); settings: higher = more signal;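 also: probe is a biotinylated anti-EGFR antibody binding compounds printed on slides; score combines fluorescence near 667 nm and signal to noise of each spot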

Sequence of Pro-neuregulin-1, membrane-bound isoform (Homo sapiens) (Q02297 whole entry, looked up, the tested form may be a part, canonical isoform): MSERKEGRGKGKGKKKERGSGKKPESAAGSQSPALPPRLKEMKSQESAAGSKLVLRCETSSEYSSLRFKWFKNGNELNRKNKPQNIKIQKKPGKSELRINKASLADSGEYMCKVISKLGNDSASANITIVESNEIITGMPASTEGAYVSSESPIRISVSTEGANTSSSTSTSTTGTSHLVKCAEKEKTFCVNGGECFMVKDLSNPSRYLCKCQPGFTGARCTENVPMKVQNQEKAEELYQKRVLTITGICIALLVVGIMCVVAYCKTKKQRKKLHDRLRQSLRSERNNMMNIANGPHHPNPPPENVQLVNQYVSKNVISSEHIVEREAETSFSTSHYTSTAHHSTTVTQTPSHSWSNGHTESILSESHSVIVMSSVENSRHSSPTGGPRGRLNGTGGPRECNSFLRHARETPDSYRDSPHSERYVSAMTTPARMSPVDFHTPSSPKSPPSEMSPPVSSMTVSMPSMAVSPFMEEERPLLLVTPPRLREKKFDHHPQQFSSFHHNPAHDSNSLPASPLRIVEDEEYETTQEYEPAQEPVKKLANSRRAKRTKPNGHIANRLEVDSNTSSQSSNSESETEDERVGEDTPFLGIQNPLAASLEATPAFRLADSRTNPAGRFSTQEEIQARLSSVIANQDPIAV
Sequence of Neurogenic locus notch homolog protein 3 (Homo sapiens) (Q9UM47 whole entry, looked up): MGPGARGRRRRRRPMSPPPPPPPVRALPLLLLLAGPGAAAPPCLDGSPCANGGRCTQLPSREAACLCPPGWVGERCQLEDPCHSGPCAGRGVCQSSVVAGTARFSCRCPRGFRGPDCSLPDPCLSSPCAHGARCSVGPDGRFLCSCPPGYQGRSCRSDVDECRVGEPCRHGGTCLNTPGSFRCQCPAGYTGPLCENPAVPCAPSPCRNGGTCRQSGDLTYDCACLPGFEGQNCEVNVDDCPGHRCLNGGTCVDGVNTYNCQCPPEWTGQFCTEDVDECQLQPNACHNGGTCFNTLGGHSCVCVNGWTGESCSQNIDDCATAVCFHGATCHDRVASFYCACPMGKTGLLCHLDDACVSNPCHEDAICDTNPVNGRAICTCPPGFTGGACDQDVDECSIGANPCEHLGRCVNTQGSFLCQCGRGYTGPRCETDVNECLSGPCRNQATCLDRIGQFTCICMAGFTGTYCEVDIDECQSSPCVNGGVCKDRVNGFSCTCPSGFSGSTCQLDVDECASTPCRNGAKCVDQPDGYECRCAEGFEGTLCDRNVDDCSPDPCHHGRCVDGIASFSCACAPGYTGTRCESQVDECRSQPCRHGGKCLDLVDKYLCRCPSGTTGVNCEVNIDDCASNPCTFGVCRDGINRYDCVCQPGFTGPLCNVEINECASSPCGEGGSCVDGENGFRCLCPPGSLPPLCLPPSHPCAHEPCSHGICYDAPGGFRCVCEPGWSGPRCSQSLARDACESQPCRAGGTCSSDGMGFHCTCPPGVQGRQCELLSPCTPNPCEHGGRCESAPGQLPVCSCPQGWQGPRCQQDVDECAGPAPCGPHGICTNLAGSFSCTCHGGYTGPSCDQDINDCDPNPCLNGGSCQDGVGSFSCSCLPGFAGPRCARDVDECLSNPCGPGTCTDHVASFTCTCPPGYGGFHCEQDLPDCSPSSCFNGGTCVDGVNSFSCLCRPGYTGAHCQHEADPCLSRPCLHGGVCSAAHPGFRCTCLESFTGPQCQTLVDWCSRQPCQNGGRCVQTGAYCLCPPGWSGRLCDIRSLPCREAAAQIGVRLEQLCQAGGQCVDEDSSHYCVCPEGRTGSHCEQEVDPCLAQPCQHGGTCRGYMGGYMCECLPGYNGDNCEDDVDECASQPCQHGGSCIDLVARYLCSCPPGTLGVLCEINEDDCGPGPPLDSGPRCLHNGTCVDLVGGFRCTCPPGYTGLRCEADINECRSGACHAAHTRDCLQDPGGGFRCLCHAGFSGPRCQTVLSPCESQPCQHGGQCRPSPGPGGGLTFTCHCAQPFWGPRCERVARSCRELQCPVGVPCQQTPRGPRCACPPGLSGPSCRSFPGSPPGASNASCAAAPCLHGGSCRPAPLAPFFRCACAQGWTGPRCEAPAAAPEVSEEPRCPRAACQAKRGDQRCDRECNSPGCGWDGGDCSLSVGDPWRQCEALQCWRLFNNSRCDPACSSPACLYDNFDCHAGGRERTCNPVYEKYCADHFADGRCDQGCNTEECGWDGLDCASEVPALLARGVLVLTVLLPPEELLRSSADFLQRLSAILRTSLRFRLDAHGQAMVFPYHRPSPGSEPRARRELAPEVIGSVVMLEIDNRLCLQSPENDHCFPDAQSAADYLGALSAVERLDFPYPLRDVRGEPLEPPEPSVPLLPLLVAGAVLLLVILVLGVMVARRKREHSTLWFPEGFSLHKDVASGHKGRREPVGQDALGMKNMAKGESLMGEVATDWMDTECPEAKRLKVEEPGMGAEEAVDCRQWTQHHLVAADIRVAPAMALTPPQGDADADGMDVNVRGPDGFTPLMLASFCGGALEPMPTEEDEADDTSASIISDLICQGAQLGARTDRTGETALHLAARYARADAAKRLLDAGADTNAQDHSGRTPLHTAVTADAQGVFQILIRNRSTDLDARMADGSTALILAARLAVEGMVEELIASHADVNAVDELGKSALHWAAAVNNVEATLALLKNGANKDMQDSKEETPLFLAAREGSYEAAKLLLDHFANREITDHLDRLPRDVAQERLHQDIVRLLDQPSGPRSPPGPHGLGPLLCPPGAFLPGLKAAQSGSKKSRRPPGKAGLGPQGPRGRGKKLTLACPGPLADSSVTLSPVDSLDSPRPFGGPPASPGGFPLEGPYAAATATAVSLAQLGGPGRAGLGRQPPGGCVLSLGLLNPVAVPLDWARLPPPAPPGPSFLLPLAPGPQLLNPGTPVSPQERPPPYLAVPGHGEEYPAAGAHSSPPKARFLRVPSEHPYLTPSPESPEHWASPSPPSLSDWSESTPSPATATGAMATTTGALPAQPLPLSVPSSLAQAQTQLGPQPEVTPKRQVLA
Sequence of Torsin-1A-interacting protein 2 (Homo sapiens) (Q8NFQ8 whole entry, looked up): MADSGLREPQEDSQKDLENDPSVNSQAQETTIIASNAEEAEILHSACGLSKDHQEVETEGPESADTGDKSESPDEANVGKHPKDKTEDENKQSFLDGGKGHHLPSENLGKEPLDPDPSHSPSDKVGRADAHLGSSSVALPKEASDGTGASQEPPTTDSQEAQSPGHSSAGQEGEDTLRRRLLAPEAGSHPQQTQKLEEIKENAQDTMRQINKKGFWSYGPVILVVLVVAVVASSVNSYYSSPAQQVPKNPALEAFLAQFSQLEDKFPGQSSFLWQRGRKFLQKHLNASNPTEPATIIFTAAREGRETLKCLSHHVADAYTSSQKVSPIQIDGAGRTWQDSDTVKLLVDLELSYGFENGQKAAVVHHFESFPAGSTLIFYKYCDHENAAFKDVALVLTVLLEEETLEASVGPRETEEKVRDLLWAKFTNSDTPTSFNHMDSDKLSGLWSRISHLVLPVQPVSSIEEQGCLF

Structure (SMILES)	composite z-score [1]	composite z-score [2]	composite z-score [3]	composite z-score [4]	composite z-score [5]	composite z-score [6]	composite z-score [7]	z-score [8]	composite z-score [9]	composite z-score [10]	composite z-score [11]	z-score [12]	z-score [13]	z-score [14]	composite z-score [15]	z-score [16]	composite z-score [17]	composite z-score [18]	composite z-score [19]	composite z-score [20]
CN1C(=O)C2C=CC(C(O)c3ccc([N+](=O)[O-])cc3)N(Nc3ccccc3)C2C1=O (stereo not given)	-0.001	0.135	0.235	0.889	1.62	1.75	1.16	-0.439 (inactive)	0.955	-0.156	1.38	0.439 (inactive)	-0.184 (inactive)	0.315 (inactive)	3.25	-1.69 (inactive)	0.222	-0.0487	1.03	0.0089
Cc1ccc(S(=O)(=O)N2[C@@H](c3ccccc3)C(C(=O)O)=CC[C@H]2c2ccc(F)cc2)cc1	-0.191	1.32	0.174	1.41	-0.0595	-0.0826	1.33	-2.75 (inactive)	0.654	-0.252	1.26	-0.485 (inactive)	0.364 (inactive)	0.311 (inactive)	4.08	-0.0865 (inactive)	-0.0803	-0.0184	0.76	-0.241
COC(=O)[C@H](Cc1ccccc1)N1CC(C)(OC)O[C@@H](Cc2ccccc2)[C@H]1/C=C/C1CC1 (stereo not given in full)	0.016	0.12	-0.073	-0.194	0.144	0.0246	0.484	-0.218 (inactive)	-0.205	-0.331	0.38	0.0394 (inactive)	-2.37 (inactive)	-0.184 (inactive)	0.638	-0.0718 (inactive)	-0.124	-0.305	-0.68	-0.15
CC(C)[Si](C#Cc1ccccc1)(O[C@H](c1ccccc1)c1cn(Cc2ccccc2)nn1)C(C)C	-0.527	0.884	-0.123	0.76	0.534	0.8	1.28	0.92 (inactive)	0.0643	0.107	1.02	-1.94 (inactive)	-19.9 (active)	-2.28 (inactive)	2.04	2.14 (inactive)	-0.195	1.08	1.01	-0.133
CCc1cccc(NC(=O)O[C@H]2[C@H](OC(=O)Nc3ccccc3-c3ccccc3)[C@H](OC(=O)Nc3ccccc3-c3ccccc3)[C@@H](OC)O[C@@H]2CO)c1	-0.189	0.42	0.155	0.576	1.54	1.48	1.11	-0.714 (inactive)	1.14	-0.214	1.55	1.95 (inactive)	1.31 (inactive)	0.423 (inactive)	2.91	-1.08 (inactive)	0.229	1.48	1.05	-0.0232
